According to ChEMBL document CHEMBL3988442, “University of Dundee, Small-Polar-MMV Screening Library” (2021):
In all, about 48,000 compounds went through this assay and about 13,000 (27%) showed an effect of 50% or more. Some of the results follow.

Test system: Wolbachia pipientis
Test: Anti-Wolbachia Cell-Based Screen
Format: functional
Set-up: scale not given: in the data most compounds retested in dose-response had high values
Settings: 5 µM

Compound | Percent Effect
Cc1noc(C)c1CN1CCN(C)c2ncccc2C1.O=C(O)C(F)(F)F.O=C(O)C(F)(F)F | -16.26%
COCCCN1CCCC12CCN(c1ncccn1)CC2.O=C(O)C(F)(F)F | 8.313%
O=C(C1CCCO1)N1CCC2(CC1)CNCCO2 (stereo unspecified) | -5.383%
CC(C)NC(=O)[C@H]1C[C@H]2NCCO[C@@H]2C1 | 34.99%
c1ccc(NC[C@@H]2CCC[C@@H]3CN(Cc4csnn4)C[C@@H]32)nc1 | 5.24%
O=C(O)C(F)(F)F.O=C(O)C(F)(F)F.O=S(=O)(C1CC1)N1CCC2(CC1)CN(Cc1ccccn1)CCO2 | 101%
O=C1Nc2ccccc2CC12CCCN2Cc1ccccn1 (stereo unspecified) | 100.2%
O=C(O)C(F)(F)F.O=C(O)C(F)(F)F.O=C(O)CN1CCC(F)(F)C2(CCN(c3ccccn3)C2)C1 (stereo unspecified) | -9.228%
Cc1cnc(NCCc2c[nH]cn2)nc1-c1ccnn1C | -2.604%
COC(=O)c1ccc(C2SCC(=O)Nc3c2cnn3C(C)(C)C)cc1 (stereo unspecified) | 111.9%
CC(C)CN1C(=O)CO[C@@H]2CNC[C@H]21 | -9.19%
Cc1nc(C(=O)N[C@H]2COC[C@@H]2N2CCCCC2)cs1 | 100.8%
CO[C@H]1CCN(S(=O)(=O)N(C)C)[C@@H]2CN(Cc3cccnc3)C[C@H]12.O=C(O)C(F)(F)F.O=C(O)C(F)(F)F | 0.8682%
Cl.O=C(N1CCOCC1)N1CCCC2(CCCNC2)C1 (stereo unspecified) | -22.36%
c1cc(CN2CCOC3(CCCC3)C2)no1 | -7.47%
O=C(O)C(F)(F)F.O=C(O)C(F)(F)F.c1ccc(O[C@H]2CO[C@@]3(CCCN(Cc4nccs4)C3)C2)nc1 | 12.82%
CN(C)CCN(C)C[C@H]1CN2CC[C@H]1C[C@@H]2CNC(=O)Nc1ccsc1 | 9.133%
CNc1ncc(CN(C)c2ncnc3onc(C)c23)cn1 | 70.58%
COCCN1CCC2(CC1)C(=O)Nc1ccc(C(=O)NC(C)C)cc12.O=C(O)C(F)(F)F | 101%
CCS(=O)(=O)N1CCc2c(COCCN(C)C)cncc2C1.O=C(O)C(F)(F)F.O=C(O)C(F)(F)F | 97.71%
O=C(O)C(F)(F)F.O=C(O)C(F)(F)F.c1ccc(O[C@@H]2CO[C@@]3(CCCN(CC4CCOCC4)C3)C2)nc1 | -10.07%
Cc1cc(CN2CC[C@H]3OCC[C@@]3(C(=O)NC(C)C)C2)no1.O=C(O)C(F)(F)F | 2.849%
COCC(C)NC(=O)c1cn(C(C)(C)C)c2ncccc12 (stereo unspecified) | 0.2413%

Compound | Percent Effect
COc1cccc(CC(C)NC(=O)NC(C)C)c1 (stereo unspecified) | -4.746%
CNc1nc(C(=O)N2C[C@@H]3CCN(C)[C@@H]3C2)cs1 | 2.53%
CCN1CCNC(=O)C12CCN(C(=O)Cc1ccccn1)CC2 | 118.9%
CN(C)CCOCc1cncc2c1CCN(C1CCOC1)C2.O=C(O)C(F)(F)F.O=C(O)C(F)(F)F.O=C(O)C(F)(F)F (stereo unspecified) | 106.1%
O=C1CO[C@@H]2CNC[C@H]2N1CC1CC1 | -15.76%
O=C(CC[C@@H]1CCCN2CCCC[C@H]12)NCCc1cc(O)ncn1 | -16.08%
O=C(O)C(F)(F)F.O=C(c1ccncc1F)N1C[C@@H]2OCCN(CC3CC3)[C@@H]2C1 | -13.64%
Cc1[nH]c2c(F)cccc2c1CC(=O)N1CCN(C2CCSCC2)CC1 | -2.752%
CN1CCC2(CCN(C(=O)c3cccnc3)C2)C1 (stereo unspecified) | 103.3%
O=C1CSC(c2ccsc2)c2c(n(C3CCOCC3)[nH]c2=O)N1 (stereo unspecified) | 12.85%
Cc1cc(CN2C[C@@H]3CN(C(=O)c4ccco4)CCO[C@@H]3C2)no1.O=C(O)C(F)(F)F | -7.73%
O=C(Cc1cnc(-c2c(Cl)cccc2Cl)s1)N1CCC2(CC1)OCCO2 | 110.5%
c1cc(CN2CCN(Cc3ccon3)C3(CCCCC3)C2)no1 | -15.56%
COCc1cncc2c1CCN(Cc1ccccn1)C2.O=C(O)C(F)(F)F.O=C(O)C(F)(F)F.O=C(O)C(F)(F)F | 9.224%
O=C(NC[C@H]1C[C@@H]2CCN1C[C@@H]2CN1CCCCC1)Nc1ccccc1 | -4.847%
O=C(C1CCC1)N1CCN(Cc2cccnc2)[C@H]2CS(=O)(=O)C[C@H]21 | -3.397%
Cc1cccc(CNC(Cc2ccsc2)c2nccs2)n1 (stereo unspecified) | 152.6%
Cc1cnc(N2C[C@H]3CCN(CC4CC4)C[C@@H]3C2)nc1.O=C(O)C(F)(F)F | 6.173%
CSC1(CNC(=O)NC(C)Cc2cccc(F)c2)CCOCC1 (stereo unspecified) | -4.564%
CC(C)(C)n1cc(C2=CCN(CCNC(=O)c3ccccc3)CC2)cn1 | -2.502%
CNC(=O)[C@H]1C[C@@H]2CN(C(=O)c3ccc(C)nc3)C[C@@H]2N1C(C)C.O=C(O)C(F)(F)F.O=C(O)C(F)(F)F | 4.326%
FC(F)CN1CCOC(Cn2cccn2)C1 (stereo unspecified) | 120.3%
Cc1ccc(CN2C[C@@H](OCc3ccccn3)[C@H]3COC[C@H]32)o1.O=C(O)C(F)(F)F.O=C(O)C(F)(F)F | 91.93%

Compound | Percent Effect
CCC1=N[C@@]2(CC[C@@H]3CN(CC)C[C@@H]32)C(=O)N1C | 107.7%
Cc1noc(C)c1CN1C[C@@H]2OCCN(Cc3cnn(C)c3)[C@@H]2C1 | -6.904%
O=C(c1ccno1)N1CC[C@@H]2CN(C3CCOCC3)CCO[C@@H]2C1 | 85.56%
CC(C)(C)n1cc(C2=CCN(CCNC(N)=O)CC2)cn1 | -16.31%
Cc1ccc(CN2CC[C@@H]3[C@H]2CCC(=O)N3Cc2ccncc2)s1.O=C(O)C(F)(F)F.O=C(O)C(F)(F)F | 13.87%
CCCS(=O)(=O)N1CCN(CCOC)c2nc(C)ccc2C1.O=C(O)C(F)(F)F | 12.9%
c1ccc(CCN2CCOC3(CCc4ccccc43)C2)nc1 (stereo unspecified) | -3.634%
CNC(=O)CN1CCO[C@H]2CN(C(=O)c3ccncc3F)C[C@H]21.O=C(O)C(F)(F)F | -18.06%
CC(C)C(NC(=O)c1ccco1)C(=O)N1CCC2(CC1)OCCO2 (stereo unspecified) | -15.39%
O=C(Cc1ccc(CO)cc1)N1CCN(CC2CC2)[C@@H]2CS(=O)(=O)C[C@@H]21 | -14.38%
COc1cc(CNC(C)Cn2cccn2)cc2c1OCCO2.Cl (stereo unspecified) | 99.62%
Cc1cc(C)nc(N2CCCC2c2cccnc2)n1 (stereo unspecified) | -35.57%
CCC(C(=O)N1CCCSCC1)N1CCCC1=O (stereo unspecified) | 0.6755%
COCCN1CCC12CCN(C(=O)Cc1cccs1)C2.O=C(O)C(F)(F)F (stereo unspecified) | 10.38%
C/C(=C\c1ccco1)CN(C)C(C)Cc1cc(C)ccn1 (stereo unspecified) | 32.02%
COc1ccc(C(=O)C2CCCN(CCCn3cccn3)C2)c(OC)c1 (stereo unspecified) | -1.04%
O=C(Cc1ccccc1)N1CCN(Cc2noc(C3CC3)n2)CC1 | 0.1776%
OCC1N(Cc2ccco2)[C@H]2CC[C@]1(O)CC2 (stereo partly specified) | 109.9%
O=S(=O)(NC[C@H]1C[C@@H]2CCN1C[C@@H]2CN1CCCCC1)c1ccccc1 | -3.393%
Cc1cc(C)c(CNc2nc3ccccc3cc2CO)c(=O)[nH]1 | 34.93%
CC(C)c1nccc([C@H]2C[C@@H]3CCN(Cc4ccco4)C[C@H]3O2)n1 | -3.761%
COCCN1CCN(S(=O)(=O)C2CC2)Cc2cccnc21 | 114%
CS(=O)(=O)N1CCO[C@@H]2CN(Cc3ccncc3)C[C@@H]2C1.O=C(O)C(F)(F)F.O=C(O)C(F)(F)F | 13.84%

Compound | Percent Effect
O=C(O)C(F)(F)F.O=C(O)C(F)(F)F.c1ccc(CN2CCN3C[C@H](Oc4cncnc4)C[C@H]3C2)nc1 | 117.2%
Cc1cccc(CN2C[C@H](NS(C)(=O)=O)[C@@H]3OCCC[C@@H]32)n1.O=C(O)C(F)(F)F.O=C(O)C(F)(F)F | -8.995%
CC(C)N1CCO[C@H]2CN(C(=O)c3ccncc3F)C[C@H]21.O=C(O)C(F)(F)F | -21.77%
Cc1noc(C)c1CN1CC2(CCCCN2C)CC1=O.O=C(O)C(F)(F)F (stereo unspecified) | -9.804%
Cc1cccc(CN2CCN3C[C@H](Oc4cncnc4)C[C@H]3C2)n1.O=C(O)C(F)(F)F.O=C(O)C(F)(F)F | 126.4%
Cc1nn(CCNC(C)Cn2cncn2)c(C)c1Cl (stereo unspecified) | -0.5097%
Oc1ccc(N2CCN(Cc3ccc(F)cc3Br)CC2)cc1 | 1.788%
O=C(c1[nH]c2ccc(Cl)cc2c1Cl)N1CCC2(CC1)OCCO2 | -4.336%
CNC(=O)[C@H]1C[C@@H]2CN(c3cc(OC)ncn3)C[C@@H]2N1C(C)C | -9.424%
COc1ncnc(N)c1CNCCc1ccccc1 | 127.7%
COc1cc(N2CC[C@@H]3OCCN(C)[C@H]3CC2)ncn1 | 94.65%
O=C(NCC1CC1)C1CCC2(CCNCC2)C1 (stereo unspecified) | -14.8%
Cc1noc(C)c1CN1CCCC2(C1)CN(c1nncs1)CCO2 (stereo unspecified) | -8.738%
Cc1cc(CN2CC[C@H]3C[C@H](c4nc(C5CC5)cs4)O[C@@H]3C2)no1 | 106.7%
c1cncc(CN2CCC3(CCCN(c4nncs4)C3)C2)c1 (stereo unspecified) | 3.767%
CN(Cc1cc(C2CC2)on1)C(=O)CN1CC(c2ccccc2)CC1=O (stereo unspecified) | -9.848%
CCN1C[C@@H]2CN(Cc3cccs3)C[C@@H]2C1=O.O=C(O)C(F)(F)F | -3.908%
COc1ccc(F)cc1C(=O)C1CCCN(Cc2cnc(C)s2)C1 (stereo unspecified) | -11.09%
COCCN1CCO[C@@H]2CN(S(=O)(=O)c3cccnc3)C[C@@H]2C1.O=C(O)C(F)(F)F.O=C(O)C(F)(F)F | 120.4%
CN(C)C(=O)COC[C@@]12CCC[C@@H]1CNC2.O=C(O)C(F)(F)F | -7.185%
COCCN1C(=O)C2(CCN(CC3CC3)CC2)c2ccccc21.O=C(O)C(F)(F)F | 100.2%
O=C1Nc2ccccc2CC12CCCN2Cc1cccnc1 (stereo unspecified) | 106.6%
